Results on seven molecules are retold here after PubChem BioAssay (EPA / NIEHS).

Test [1] can be described thus: APR_HepG2_CellLoss_72hr: Apredica 72-hour HepG2 Assay for Cell Loss (AID 2282915). As to conditions: high-content imaging. The essentials:
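HepG2 cells exposed 72 h to compound at 0.39–200 uM (10 concentrations, duplicate) in 0.5% DMSO. Fixed with 3.7% formaldehyde and Hoechst 33342-stained. Imaged at 20x; nuclear count gives cell number, fitted bidirectionally versus DMSO.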

A short description of test [2]: APR_HepG2_P-H2AX_72hr: Apredica 72-hour HepG2 Assay for H2AX Phosphorylation (AID 2282916).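 Note: phospho-histone H2A.x immunostain intensity per cell marking DNA damage.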 As to conditions: imaging, actives raise or lower the signal. The essentials:
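Following 72 hr treatment with 0.39–200 uM compound, HepG2 cells were formaldehyde-fixed, permeabilized and stained for phospho-H2A.x; signal was measured by high-content imaging and fitted bidirectionally against DMSO controls.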

Test [3] is described as follows: APR_HepG2_MitoMembPot_72hr: Apredica 72-hour HepG2 Assay for Mitochondrial Membrane Potential (AID 2282917). The note with it: imaging, actives raise or lower the signal. The essentials: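 HepG2 cells dosed 72 hr with compound at 0.39–200 uM in duplicate, 0.5% v/v DMSO final. Mitochondria stained with 250 nM MitoTracker Red CMXRos for 30 min before formaldehyde fixation, imaged by high-content fluorescence; bidirectional fit versus DMSO.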

Test [4] is described as follows: APR_HepG2_MitoticArrest_72hr: Apredica 72-hour HepG2 Assay for Mitotic Arrest (AID 2282918). The note with it: high-content imaging, actives raise or lower the signal. In a few lines: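 High-content imaging of fixed human HepG2 cells after 72 h compound exposure (0.39–200 uM, duplicates, 0.5% DMSO); mitotic arrest scored from phospho-histone H3 and nuclear Hoechst staining relative to DMSO.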

The nature of test [5]: APR_HepG2_MicrotubuleCSK_72hr: Apredica 72-hour HepG2 Assay for Microtubule CSK Stabilty (AID 2282919). As to conditions: HepG2 microtubule cytoskeleton, high-content imaging, actives raise or lower the signal. In a few lines: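 HepG2 cells were exposed 72 hr to compound at 0.39–200 uM in duplicate (0.5% DMSO final), then fixed and permeabilized. Alpha-tubulin immunofluorescence was imaged by high-content microscopy, with bidirectional fitting against DMSO and taxol as positive control.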

Test [6] in a line: APR_HepG2_P-H2AX_24hr: Apredica 24-hour HepG2 Assay for H2AX Phosphorylation (AID 2282920). As to conditions: high-content imaging, actives raise or lower the signal. In a few lines: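 High-content imaging of phospho-histone H2A.x immunofluorescence, nuclei counterstained with Hoechst 33342, in fixed HepG2 cells. Compounds ran 0.39–200 uM in duplicate for 24 h, final DMSO 0.5%. Signal change fitted both directions against DMSO.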

Test [7] in a line: APR_HepG2_StressKinase_72hr: Apredica 72-hour HepG2 Assay for Stress Kinase (AID 2282921). As to conditions: HepG2 stress kinase (phospho-c-Jun) imaging, actives raise or lower the signal. In a few lines:
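Fluorescence intensity of Cy3-tagged anti-phospho-c-Jun antibody, quantified per cell from Hoechst-defined nuclei across six images per well, served as the read-out following 72 h exposure (0.39–200 uM, 0.5% v/v DMSO).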

Test [8] can be described thus: APR_HepG2_StressKinase_24hr: Apredica 24-hour HepG2 Assay for Stress Kinase (AID 2282922). As to conditions: HepG2 stress kinase (phospho-c-Jun) imaging, actives raise or lower the signal. The essentials:
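HepG2 cells exposed 24 h to 0.39–200 uM compound in duplicate (0.5% v/v DMSO final). Cells fixed in 3.7% formaldehyde, permeabilized and immunostained for phospho-c-Jun; read by high-content fluorescence imaging, fitted bidirectionally against DMSO.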

Test [9] in a line: APR_HepG2_p53Act_72hr: Apredica 72-hour HepG2 Assay for p53 Activation (AID 2282923).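 Note: average cellular p53 protein immunofluorescence intensity in HepG2 cells.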 As to conditions: high-content imaging, actives raise or lower the signal. The essentials:
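HepG2 monolayers receive test compounds in duplicate at ten concentrations (0.39 through 200 uM) for 72 hr. They are then formaldehyde-fixed, antibody-labelled for p53, Hoechst-stained and imaged, with activity fitted bidirectionally versus DMSO.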

The nature of test [10]: APR_HepG2_MitoMass_72hr: Apredica 72-hour HepG2 Assay for Mitochondrial Mass (AID 2282924).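 Note: MitoTracker Red CMXRos stain intensity per cell imaged as mitochondrial mass.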 The note with it: high-content imaging, actives raise or lower the signal. The essentials: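 HepG2 cells dosed 72 hr at 0.39–200 uM (0.5% DMSO), in duplicate. MitoTracker Red CMXRos 250 nM loaded 30 min before formaldehyde fixation; high-content fluorescence imaging, bidirectional fit versus DMSO.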

Test [11] is described as follows: APR_HepG2_NuclearSize_72hr: Apredica 72-hour HepG2 Assay for Nuclear Size (AID 2282925). The note with it: high-content imaging, actives raise or lower the signal. The essentials:
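HepG2 cells dosed 72 h at 0.39–200 uM (10 concentrations, duplicate) in 0.5% v/v DMSO final. Fixed, Hoechst 33342-stained nuclei imaged; nuclear diameter measured by automated image analysis. Bidirectional fit versus DMSO.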

Test [12] can be described thus: ATG_CRE_CIS: Attagene CIS-FACTORIAL HepG2 Assay for human cAMP Responsive Element (CRE) binding protein 3 (AID 2282926). As to conditions: HepG2 CRE cis-reporter, Attagene multiplexed mRNA; actives raise or lower the signal. The essentials: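 Multiplexed transcription-unit reporters transfected into HepG2; 24 h dosing; RT-PCR/capillary electrophoresis fluorescence read-out; bidirectional fit vs DMSO.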

The target in test [13] is CCAAT/enhancer-binding protein beta (Homo sapiens) (UniProt P17676). In words: ATG_C_EBP_CIS: Attagene CIS-FACTORIAL HepG2 Assay for human CCAAT/Enhancer Binding Protein (C/EBP) beta (AID 2282927). The note with it: HepG2 Attagene cis-factorial transcription factor reporter; actives raise or lower the signal. In a few lines:
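HepG2 transiently transfected with multiplexed reporter units under cis-regulatory promoters reporting endogenous C/EBPb activity. After 24 h exposure, reporter mRNA assayed by RT-PCR, fluorescent labelling, HpaI digestion and capillary electrophoresis; bidirectional fitting versus DMSO.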

A short description of test [14]: ATG_CMV_CIS: Attagene CIS-FACTORIAL HepG2 Assay for human CMV (Internal Marker) (AID 2282928).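 Note: endpoint acts as a background internal control marker rather than a target.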 As to conditions: HepG2 CMV promoter reporter, transcription factor profiling; actives raise or lower the signal. The essentials:
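CMV internal-marker background readout in transiently transfected HepG2 cells bearing cis-regulated reporter units. Reporter mRNA is measured 24 h after dosing by RT-PCR and capillary electrophoresis, with bidirectional fitting against DMSO.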

Test [15] can be described thus: ATG_DR4_LXR_CIS: Attagene CIS-FACTORIAL HepG2 Assay for human Liver X Receptor (LXR), DR4 submotif (AID 2282929). The note with it: HepG2 Attagene DR4 cis-reporter, mRNA transcription; actives raise or lower the signal. The essentials:
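The endpoint is DR4-element-driven reporter transcripts after 24 h chemical exposure of transfected HepG2 cells. These were measured via RT-PCR and capillary electrophoresis, and gain or loss of signal was fitted relative to DMSO controls.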

The target in test [16] is Aryl hydrocarbon receptor (Homo sapiens) (UniProt P35869). In words: ATG_Ahr_CIS: Attagene CIS-FACTORIAL HepG2 Assay for human Aryl Hydrocarbon Receptor (Ahr) (AID 2282930). As to conditions: HepG2 AhR cis-factorial reporter transcription; actives raise or lower the signal. The essentials: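 HepG2 cells transiently transfected with cis-element-driven multiplexed reporter units; endogenous AhR activity read as reporter mRNA 24 h after dosing, via RT-PCR, 6-FAM labelling, HpaI digestion and capillary electrophoresis. Bidirectional fit relative to DMSO.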
Aryl hydrocarbon receptor (Homo sapiens), sequence (P35869 whole entry, looked up): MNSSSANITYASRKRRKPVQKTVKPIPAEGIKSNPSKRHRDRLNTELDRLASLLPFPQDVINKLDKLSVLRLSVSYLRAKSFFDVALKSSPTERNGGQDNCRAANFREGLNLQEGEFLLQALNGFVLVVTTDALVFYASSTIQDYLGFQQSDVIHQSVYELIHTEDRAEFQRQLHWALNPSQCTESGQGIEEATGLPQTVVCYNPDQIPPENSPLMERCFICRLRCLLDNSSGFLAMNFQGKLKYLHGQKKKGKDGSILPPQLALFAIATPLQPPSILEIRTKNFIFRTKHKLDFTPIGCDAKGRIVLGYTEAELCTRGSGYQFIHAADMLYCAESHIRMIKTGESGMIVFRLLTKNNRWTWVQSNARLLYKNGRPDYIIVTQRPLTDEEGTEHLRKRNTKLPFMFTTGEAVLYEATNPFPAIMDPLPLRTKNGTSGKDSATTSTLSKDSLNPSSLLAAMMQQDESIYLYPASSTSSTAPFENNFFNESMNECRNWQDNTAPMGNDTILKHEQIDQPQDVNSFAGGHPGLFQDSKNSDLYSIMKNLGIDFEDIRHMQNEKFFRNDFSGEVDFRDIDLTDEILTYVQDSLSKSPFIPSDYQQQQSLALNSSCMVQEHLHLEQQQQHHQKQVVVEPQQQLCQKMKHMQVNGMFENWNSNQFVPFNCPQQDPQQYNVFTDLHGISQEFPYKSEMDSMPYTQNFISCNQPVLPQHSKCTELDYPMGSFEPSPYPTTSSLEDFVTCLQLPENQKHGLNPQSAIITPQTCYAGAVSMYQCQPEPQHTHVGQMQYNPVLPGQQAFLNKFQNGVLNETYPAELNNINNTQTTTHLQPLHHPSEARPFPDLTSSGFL

The nature of test [17]: ATG_AP_1_CIS: Attagene CIS-FACTORIAL HepG2 Assay for human Activator Protein 1 (AP-1) (AID 2282931). The note with it: HepG2 Attagene cis-factorial AP-1 reporter mRNA; actives raise or lower the signal. The essentials: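 Readout is reporter transcript level from endogenous transcription factor activity, quantified by RT-PCR with fluorescent primer extension and capillary electrophoresis. Transiently transfected HepG2 cells, 24 h exposure. Curves fitted both directions versus DMSO.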

Test [18] is described as follows: ATG_AP_2_CIS: Attagene CIS-FACTORIAL HepG2 Assay for human Activator Protein 2 (AP-2) (AID 2282932). The note with it: HepG2 AP-2 cis-reporter, Attagene transcription factor profiling; actives raise or lower the signal. The essentials: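 Multiplexed mRNA reporter assay in HepG2: cis-regulated units report endogenous factor activity after 24 h treatment. Fluorescence from capillary electrophoresis of RT-PCR products gives the signal, with DMSO as baseline.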

Test [19] can be described thus: ATG_BRE_CIS: Attagene CIS-FACTORIAL HepG2 Assay for human Bone Morphogenetic Protein (BMP) Response Element (BRE) (AID 2282933). The note with it: HepG2 BMP response element reporter, Attagene transcription factor profiling; actives raise or lower the signal. In a few lines: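 After a 24 h chemical treatment, transiently transfected HepG2 cells were lysed for RNA; reporter transcripts were quantified by fluorescent RT-PCR and capillary electrophoresis, normalised to DMSO.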

For test [20], the target named is Retinoic acid receptor alpha (Homo sapiens) (UniProt P10276). Description: ATG_DR5_RAR_CIS: Attagene CIS-FACTORIAL HepG2 Assay for human Retinoic Acid Receptor Alpha (RARE), DR5 submotif (AID 2282934). The note with it: HepG2 Attagene cis-factorial RARE DR5 reporter, mRNA; actives raise or lower the signal. The essentials: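 HepG2 cells transiently transfected with multiplexed reporter units; DR5 cis-element drives reporter through endogenous transcription factors. After 24 h dosing, reporter mRNA quantified by RT-PCR, fluorescent labeling, HpaI digestion and capillary electrophoresis; bidirectional fitting versus DMSO.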
Retinoic acid receptor alpha (Homo sapiens), sequence (P10276 whole entry, looked up): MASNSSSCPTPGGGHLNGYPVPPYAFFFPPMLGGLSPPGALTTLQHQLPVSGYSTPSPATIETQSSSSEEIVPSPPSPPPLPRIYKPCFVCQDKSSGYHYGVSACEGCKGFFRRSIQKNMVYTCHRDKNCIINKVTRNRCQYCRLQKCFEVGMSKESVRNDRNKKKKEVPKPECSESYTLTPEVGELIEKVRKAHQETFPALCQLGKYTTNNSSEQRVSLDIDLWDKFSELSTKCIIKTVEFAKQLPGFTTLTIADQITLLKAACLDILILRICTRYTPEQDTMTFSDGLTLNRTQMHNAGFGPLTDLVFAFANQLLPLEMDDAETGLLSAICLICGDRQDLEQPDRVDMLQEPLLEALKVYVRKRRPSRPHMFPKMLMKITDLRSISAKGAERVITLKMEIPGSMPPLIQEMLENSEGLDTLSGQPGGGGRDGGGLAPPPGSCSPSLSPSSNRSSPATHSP

Structures are written as SMILES. Active and inactive are the calls of the source. Rule for the calls: active = hit-call score of the fitted dose curve at least 0.9, where 1 is the maximum; inactive = score below 0.9.

CCAAT/enhancer-binding protein beta (Homo sapiens), sequence (P17676 whole entry, looked up): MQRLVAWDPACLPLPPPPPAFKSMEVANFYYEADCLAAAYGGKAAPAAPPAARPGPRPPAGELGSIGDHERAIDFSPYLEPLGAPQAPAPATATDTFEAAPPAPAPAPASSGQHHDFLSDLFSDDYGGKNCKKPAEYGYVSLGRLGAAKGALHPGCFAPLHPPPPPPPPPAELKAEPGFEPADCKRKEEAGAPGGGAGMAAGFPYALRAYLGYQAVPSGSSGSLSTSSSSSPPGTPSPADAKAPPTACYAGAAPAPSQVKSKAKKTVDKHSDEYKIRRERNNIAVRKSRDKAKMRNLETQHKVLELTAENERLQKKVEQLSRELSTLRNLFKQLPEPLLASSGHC

In general, AC50 refers to the concentration at which the activity in the assay is half-maximal. Take `CNCc1cc(F)ccc1Oc1ccc(Cl)c(Cl)c1`: the AC50 in test [1] is 56.9 µM (active); in [2], 59.5 µM (active); in test [4], 32.6 µM (active); in test [6] it was 74.4 µM (active); in test [9], 63 µM (active); in test [10], 178 µM (active). In addition, in test [11], the AC50 was 103 µM (active). Further, the outcome in test [3], in test [5], in test [7], in [8], in [12] and in test [13] was inactive. For the same molecule, the molecule was classed as inactive in test [14], in test [15], in [16], in [17], in test [18] and in test [19]. Besides, the molecule was classed as inactive in test [20].

As to `CCCCc1ccc2c(n1)[C@@H](c1ccc(OC)cc1C[C@H](C)C(=O)O)[C@H](C(=O)O)[C@H]2c1ccc2c(c1)OCO2`, the molecule was classed as inactive in test [1], in test [2], in [3], in [4], in [5] and in test [6]. For the same molecule, the result in [7], in test [8], in [9], in [10], in test [11] and in [12] was inactive. Further, the outcome in test [13], in test [14], in test [15], in [16], in [17] and in test [18] was inactive.

As for `Cc1ccccc1Cl`, the outcome in test [1], in test [2], in test [3], in [4], in test [5] and in test [6] was inactive. The molecule was called inactive in test [7], in test [8], in [9], in test [10], in test [11] and in test [12]. For the same molecule, the result in test [13], in test [14], in test [15], in test [16], in test [17] and in [18] was inactive. For the same molecule, the call in [19] was inactive.

For the molecule `CCc1c(C(=O)NN2CCCCC2)nn(-c2ccc(Cl)cc2Cl)c1-c1ccc(Br)cc1`, the concentration at half-maximal activity (AC50) in [1] is 27.2 µM (active); in test [3] it was 113 µM (active); in test [4] it was 27.7 µM (active); in test [5] it was 30 µM (active); in [6], 70.4 µM (active); in test [7] it was 32.8 µM (active). For the same molecule, the AC50 is 162 µM (active) in test [10], 6.36 µM (active) in [14], 1.91 µM (active) in [15] and 3.93 µM (active) in test [17]. For the same molecule, the result in test [2], in test [8], in test [9], in test [11], in test [12] and in test [13] was inactive. The call in test [16] and in test [18] was inactive.

`C1CCC(SSC2CCCCC2)CC1`: the AC50 in test [1] was 97.4 µM (active); in test [6], 113 µM (active); in test [7], 108 µM (active); in [9] it was 148 µM (active); in test [14] it was 65.6 µM (active); in test [16] it was 66.3 µM (active). The AC50 in [17] is 125 µM (active). Also, the molecule was classed as inactive in test [2], in test [3], in [4], in test [5], in test [8] and in test [10]. The call in test [11], in test [12], in test [13], in test [15] and in test [19] was inactive.

As to `CCCCN(CCCC)CCCC`, the molecule was classed as inactive in test [1], in [2], in [3], in [4], in test [5] and in test [6]. Further, the result in [7], in test [8], in test [9], in test [10], in test [11] and in test [12] was inactive. Besides, the outcome in [13], in test [15], in [16], in [17] and in [18] was inactive.

`COC(=O)c1ccc(O)cc1`: the outcome in test [1], in test [2], in [3], in test [4], in [5] and in test [6] was inactive. In addition, the call in test [7], in test [8], in test [9], in test [10], in test [11] and in [12] was inactive. The outcome in test [13], in [14], in [15], in test [16], in test [17] and in test [18] was inactive.
